# Results from the supplement of paper PMC6555819.
# Tests used:
# Assay in all cases: PBM binding z-score (relative to random genomic background probes); higher = stronger binding; sequences stand for … in GC…GCGATTGACAGCGTAGAATGAAGG
# [1] = tested on: FXR:RXRa (NR concentration 270 nM, RXRa partner concentration 90 nM)
# Outline: (§1)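 Random background probes are the reference for binding z-scores. These scores derive from regression-normalized fluorescence on custom Agilent 4×180K protein-binding microarrays incubated 1 h with ligand-free nuclear receptor dimers. Binding was detected with antibodies against each partner (one per run).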
# [2] = tested on: LXRa:RXRa (NR concentration 270 nM, RXRa partner concentration 90 nM)
# Outline: as §1
# [3] = tested on: LXRa homodimer (NR concentration 270 nM)
# Outline: as §1
# [4] = tested on: LXRb:RXRa (NR concentration 270 nM, RXRa partner concentration 90 nM)
# Outline: as §1
# [5] = tested on: LXRb homodimer (NR concentration 270 nM)
# Outline: as §1
# [6] = tested on: PPARa:RXRa (NR concentration 270 nM, RXRa partner concentration 90 nM)
# Outline: as §1
# [7] = tested on: PPARg:RXRa (NR concentration 180 nM, RXRa partner concentration 90 nM)
# Outline: as §1
# [8] = tested on: PPARg:RXRa 270nM:90nM, anti-RXR (NR concentration 270 nM, RXRa partner concentration 90 nM)
# Outline: as §1
# [9] = tested on: PPARg:RXRa 30nM:10nM, anti-RXR (NR concentration 30 nM, RXRa partner concentration 10 nM)
# Outline: as §1
# [10] = tested on: PPARg:RXRa 90nM:30nM, anti-RXR (NR concentration 90 nM, RXRa partner concentration 30 nM)
# Outline: as §1
# [11] = tested on: PPARg:RXRa DBDmut IVT, anti-RXR (DBD mutation: RXRa K156A/R161A, NR concentration 270 nM, RXRa partner concentration 90 nM)
# Outline: as §1
# [12] = tested on: PPARg:RXRa IVT, anti-PPARg (NR concentration 270 nM, RXRa partner concentration 90 nM)
# Outline: as §1
# [13] = tested on: PPARg DBDmut:RXRa IVT, anti-PPARg (DBD mutation: PPARg1 K132A/R137A, NR concentration 270 nM, RXRa partner concentration 90 nM)
# Outline: as §1
# [14] = tested on: PPARg DBDmut IVT, anti-PPARg (DBD mutation: PPARg1 K132A/R137A, NR concentration 270 nM)
# Outline: as §1
# [15] = tested on: PPARg homodimer (NR concentration 180 nM)
# Outline: as §1
# [16] = tested on: PXR:RXRa (NR concentration 270 nM, RXRa partner concentration 90 nM)
# Outline: as §1
# [17] = tested on: PXR homodimer (NR concentration 270 nM)
# Outline: as §1
# [18] = tested on: RARa:RXR (NR concentration 270 nM, RXRa partner concentration 90 nM)
# Outline: as §1
# [19] = tested on: RARa homodimer (NR concentration 270 nM)
# Outline: as §1
# [20] = tested on: RARb:RXRa (NR concentration 270 nM, RXRa partner concentration 90 nM)
# Outline: as §1
Sequence,PBM binding z-score [1],PBM binding z-score [2],PBM binding z-score [3],PBM binding z-score [4],PBM binding z-score [5],PBM binding z-score [6],PBM binding z-score [7],PBM binding z-score [8],PBM binding z-score [9],PBM binding z-score [10],PBM binding z-score [11],PBM binding z-score [12],PBM binding z-score [13],PBM binding z-score [14],PBM binding z-score [15],PBM binding z-score [16],PBM binding z-score [17],PBM binding z-score [18],PBM binding z-score [19],PBM binding z-score [20]
CGTCCAAGGTCAGCAGGTCAATGAAAGCGACGTG,6.32,4.32,0.919,3.56,-0.0922,5.37,5.19,5.03,1.33,3.38,3.22,3.95,-0.262,-0.753,2.98,4.21,0.593,5.49,0.0185,5.24
TCTGCTAGGTCTACGATGGTCAGCTAATCTGCTA,-0.634,-0.811,-1.12,-0.871,-0.759,-0.453,-0.582,-0.0115,1.48,0.437,0.395,-0.0472,-1.03,-0.797,-2.36,-0.731,-1.3,-1.07,-0.904,-0.194
AGAATGAGGTTAGACGTAGATCAGGGAAGAAAGT,0.755,0.774,0.0351,0.67,-0.107,2.02,0.989,1.22,0.406,0.527,3.27,1.52,0.96,1.16,0.901,0.631,0.578,1.17,0.74,1.21
CCTAGCAGCCCAATCTGGGTCACTCAAGGCTTGA,0.0445,0.132,-0.399,0.523,-0.695,2.93,1.6,1.71,-0.36,1.1,3.69,4.29,-0.334,-0.918,0.624,0.268,-0.803,1.12,-0.169,0.878
TAGCCTAGGTAATGGGCCAGTATACCACGCGAAC,-0.654,-0.856,-0.526,-0.351,-0.976,-0.193,0.503,0.264,-0.0812,-0.179,-0.319,0.78,-0.42,-0.561,-0.148,-0.351,-0.609,-0.221,-0.573,-0.295
CCGACTGGGGCAGAAAGGTGACCATACCATCCGG,-0.198,-0.194,-0.391,-0.267,-1.39,0.838,1.34,1.98,-0.273,1.32,1.97,2.21,-0.413,-1.14,0.473,-0.192,-0.34,0.197,-0.0337,1.19
CGTCCAGGGTCAATGCTAGGTCAGTGAAAGCATT,6.33,5.16,0.988,4.06,-0.00452,5.61,4.11,4.59,1.57,3.18,1.7,3.15,-0.224,0.0209,3.59,4.54,-0.194,6.03,0.75,4.82
ATCTCTAGGTAAGATTCAGTTCAGTGAAGAACGC,0.354,0.48,0.604,0.249,0.778,0.179,-0.128,0.299,0.045,0.492,0.989,0.954,0.543,0.745,0.75,0.994,1.17,0.657,1.15,0.123
TCTTGTAGATCAAGCAGGTTACGAAAGCCTGAGT,0.426,0.343,-0.343,0.659,-0.527,1.03,0.00625,1.34,2.5,1.88,1.76,1.04,-0.0946,0.435,0.37,0.615,-0.0528,0.951,-0.22,0.516
CCTACTGGGCCAAAAAGGACATTGATGCCGATAA,-0.363,-0.495,-0.28,-0.539,-0.727,-0.00322,1.04,1.6,0.0632,1.17,3.5,2.63,-0.447,0.0111,0.363,-0.396,0.177,-0.191,0.526,0.68
AGAACGAGGGCACGCTGAGTTAATAGCAGAGTAG,0.956,0.697,-0.612,0.378,-1.03,1.99,2.22,1.65,0.0968,1.08,4.13,3.9,-0.114,0.0711,0.0693,1.38,-0.237,0.718,-0.564,2.52
TCATATAGGTAAATGCTAGGAGAAAGTCCGATCT,0.665,0.615,0.0582,0.346,0.0208,0.892,0.807,2.25,3.95,3.15,3.74,1.59,1.52,1.09,0.813,0.458,0.215,0.385,0.843,0.136
AATACAGGGTCATCGTAGGCCAGAGCACGCACAG,7.49,6.27,2.28,4.72,1.31,5.79,6.53,6.08,3.29,4.98,2.92,4.29,2.99,0.869,3.33,4.96,0.778,5.48,0.827,4.21
GCTTACGGGACAAAGGTTATAGCATGAATAGAAT,1.23,1.56,0.265,2.04,-0.135,4.42,7.78,7.39,6.27,8.27,1.28,3.13,0.314,1.06,1.03,1.57,0.222,2.59,0.238,1.81
ATATGTAGGTTAGCTGGGGTCATGCAGACTAGGC,4.32,5.63,1.92,4.51,0.764,5.44,6.19,5.5,3.22,5.13,6.73,6.58,3.11,1.46,3.23,6.14,2.18,5.87,1.4,3.44
CCTGCTAGGTCATGGTCAGCTAGTCTACAGTATG,3.74,2.28,-0.0362,1.62,-0.295,3.45,2.38,2.89,0.503,1.92,4.65,3.97,0.24,-0.536,1.4,1.51,-0.479,2.41,-0.496,4.15
CTCGAAAGGTCGGTTGAGGTGAGTATCCGGATAA,2.5,1.81,-0.338,1.44,0.0486,2.71,0.0243,1.33,-0.0688,0.975,0.135,0.893,-0.0361,-0.258,1.02,2.98,-0.135,2.21,-0.322,3.18
GCTCGGAGGACAGGGTCAGAGCTTTGTCCGTAGA,1.13,0.858,-0.746,0.906,-1.08,2.62,-0.204,0.469,-0.854,0.00374,-0.294,0.104,-1.35,-1.12,-0.0128,1.22,-0.77,2.28,-1.04,2.55
CCTGCTTGGTCAATGGTCAGCTAAAGCAGCTCGC,-0.266,-0.183,-0.536,-0.566,-0.491,-0.243,-0.553,0.82,-0.904,0.17,0.434,-0.107,-1.05,-0.884,0.138,-0.296,-0.881,0.00711,-0.943,1.01
CCTCGGAGGACAGAAGGTCAGAGATGTCCGCTTT,0.986,1.24,0.141,0.889,-0.867,1.55,0.383,0.542,-0.288,0.432,-0.271,0.124,-1.91,-1.27,1.03,1.41,0.164,1.93,0.613,3.01
CCTAGGAGGCCAGGGTCACTCAAGCATTTCGCTT,1.76,1.21,-0.383,1.7,-1.15,3,0.95,1.71,-0.259,0.653,0.19,1.11,-0.773,-1.85,1.09,2.28,-0.346,2.55,-0.732,2.67
ATCTCTATGTAAAGATAGTTCAGTGAATGCAAAT,-0.132,0.583,0.163,0.261,0.232,0.222,0.759,0.0606,0.319,0.173,-0.623,-0.061,0.754,1.67,0.106,0.604,0.457,0.433,0.866,0.242
ACTATTAGTTGGGACGAGGGCAACCGATAGGTTG,0.251,0.126,-0.235,0.0169,0.305,0.354,0.695,0.305,0.0129,0.225,-0.0902,0.659,0.777,0.502,0.934,0.478,0.579,0.451,0.563,1.03
ATCGAAAGGTCGAAGAGGTGAGTATACACCGTTT,4.26,3.51,-0.1,2.49,0.443,4.09,2.38,2.8,0.698,2.03,-0.0174,1.75,0.444,0.332,1.01,2.82,0.5,3.46,0.27,3.62
GCTATTAGTTGAACGGGCAACCGAATGATTCTCG,-0.438,-0.312,-0.165,-0.485,-0.496,-0.347,0.352,0.00975,-0.295,-0.0379,0.443,-0.481,-1.02,-0.0789,-0.518,-0.435,-0.664,-0.533,-0.461,0.14
ATCTCTAGGTAAAGTGCAGTGAAAGATCGATAGA,0.236,0.336,-0.00202,-0.0786,0.221,0.525,0.843,2.05,0.6,1.67,2.44,1.95,0.431,0.336,0.363,-0.0343,0.194,0.372,0.333,0.504
ACTAGTTGGTCAGCTGAGGTCACAAACAATTCGG,2.51,2.67,2.22,3.43,0.432,3.72,1.41,2.05,0.167,1.14,1.09,2.67,-0.0448,0.681,2.75,5.42,1.38,4.65,1.05,3.53
CCGAGTAGGTTATGGGGCATTCTGGCAACGGTGA,0.393,0.413,-0.113,0.625,-0.33,2.14,3.38,4.15,2.03,3.6,3.05,3.19,-0.237,-1.42,1.24,0.151,0.0972,0.523,0.262,0.978
CGTCAAAGTTCAACTAAGGTATCGTAAAGCACGC,7.21,6.22,4.37,4.24,2.23,5.15,4.83,5.57,2.02,4.5,0.0447,1.92,1.2,0.78,3.06,5.09,3.7,4.2,2.1,5.24
